Assay results from PubChem BioAssay (NCI).
Compounds without any hit were thinned out: in the full panel of roughly 79,000, 15% have a hit. Active and inactive are the calls of the source. Rule as the data show it: active = growth inhibition above about 70%; inactive = the rest.

Assays:
[1] = NCI Yeast Anticancer Drug Screen. Data for the mec2-1 strain (AID 157); settings: S. cerevisiae mec2-1 strain, active compounds read high
Procedure, shortened: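 mec2-1 yeast strain, carrying an alteration in DNA damage repair or cell cycle control, was exposed to compounds; growth inhibition was measured relative to vehicle-treated controls.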

[2] = NCI Yeast Anticancer Drug Screen. Data for the rad14 strain (AID 159);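 also: 0% = growth of vehicle-treated control cultures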; settings: S. cerevisiae rad14 strain growth inhibition, active compounds read high
Procedure, shortened: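 Here, inhibition of yeast growth was measured after compound exposure, using a strain with a genetic defect in DNA damage repair and vehicle-treated cultures as the reference.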

[3] = NCI Yeast Anticancer Drug Screen. Data for the sgs1 mgt1 strain (AID 161);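 also: 0% = growth of cultures given vehicle only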; settings: S. cerevisiae sgs1 mgt1 strain, active compounds read high
Procedure, shortened: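 This yeast growth screen uses a strain with defined DNA-repair lesions; compound-treated growth is compared with vehicle-treated growth.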

[4] = NCI Yeast Anticancer Drug Screen. Data for the CLN2oe strain (AID 163);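 also: 0% = growth of vehicle-only control cultures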; settings: S. cerevisiae CLN2oe strain, active compounds read high
Procedure, shortened: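 Yeast cells carrying a defined cell-cycle control alteration were exposed to test compounds. Growth inhibition was scored against vehicle-treated control cultures.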

[5] = NCI Yeast Anticancer Drug Screen. Data for the cln2 rad14 strain (AID 165);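 also: 0% = growth equal to vehicle treated cultures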; settings: S. cerevisiae cln2 rad14 strain, active compounds read high
Procedure, shortened: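 Yeast carrying cln2 and rad14 alterations (cell cycle control and DNA damage repair) were exposed to compounds. Growth inhibition was measured against vehicle-treated controls.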

[6] = NCI Yeast Anticancer Drug Screen. Data for the bub3 strain (AID 167); settings: S. cerevisiae bub3 mutant strain, active compounds read high
Procedure, shortened: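 Whole-cell yeast assay. The mutant strain was incubated with compounds, and growth inhibition was determined by comparison with vehicle-treated cells.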

[7] = NCI Yeast Anticancer Drug Screen. Data for the wt2 strain (AID 169);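 also: 0% = growth of vehicle-treated yeast cultures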; settings: S. cerevisiae wt2 strain growth inhibition, active compounds read high
Procedure, shortened: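 Yeast cells were exposed to test compounds, and growth inhibition was measured relative to vehicle-treated controls.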

[8] = NCI Yeast Anticancer Drug Screen. Data for the mlh1 strain (AID 171);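 also: 0% = growth of vehicle-treated control cultures of the same strain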; settings: S. cerevisiae mlh1 strain growth inhibition, active compounds read high
Procedure, shortened: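 Yeast carrying a defined genetic alteration in DNA damage repair or cell cycle control were exposed to test compounds. Growth inhibition was measured relative to vehicle-treated controls.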

[9] = NCI Yeast Anticancer Drug Screen. Data for the sgs1 strain (AID 173);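 also: 0% = growth of vehicle-only control cultures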; settings: S. cerevisiae sgs1 mutant, active compounds read high
Procedure, shortened: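 Yeast mutant strains carrying defined defects in DNA damage repair or cell cycle control were exposed to test compounds. Growth inhibition was scored against vehicle-treated controls.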

[10] = NCI Yeast Anticancer Drug Screen. Data for the mlh1 rad18 strain (AID 175); settings: S. cerevisiae mlh1 rad18 strain growth inhibition, active compounds read high
Procedure, shortened: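 Growth inhibition of the yeast strain was measured after compound exposure and expressed relative to vehicle-treated controls. The strain carries defined defects in DNA damage repair.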

[11] = NCI Yeast Anticancer Drug Screen. Data for the rad18 strain (AID 177); settings: S. cerevisiae rad18 mutant growth inhibition, active compounds read high
Procedure, shortened: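 Yeast carrying a defined DNA damage repair alteration were exposed to compounds. Growth inhibition was expressed relative to vehicle-treated controls.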

[12] = NCI Yeast Anticancer Drug Screen. Data for the rad52 strain (AID 147);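 also: 0% = growth of vehicle-treated control cultures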; settings: S. cerevisiae rad52 mutant growth inhibition, active compounds read high
Procedure, shortened: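 Yeast strain carrying a DNA damage repair alteration was exposed to test compounds. Growth inhibition was measured relative to vehicle-treated controls.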

[13] = NCI Yeast Anticancer Drug Screen. Data for the wt1 strain (AID 149);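 also: 0% = growth of vehicle-treated wt1 cultures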; settings: S. cerevisiae wt1 strain (SPY 50644) growth inhibition, active compounds read high
Procedure, shortened: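 Measured: growth of wt1 yeast under compound versus vehicle treatment, reported as inhibition.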

[14] = NCI Yeast Anticancer Drug Screen. Data for the rad50EPP+ strain (AID 151);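 also: 0% = growth of vehicle-treated control cultures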; settings: S. cerevisiae rad50 mutant strain, active compounds read high
Procedure, shortened: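 Yeast strain carrying rad50 alteration (rad50EPP+) exposed to compounds; growth inhibition measured relative to vehicle-treated controls.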

[15] = NCI Yeast Anticancer Drug Screen. Data for the mgt1 strain (AID 153); settings: S. cerevisiae mgt1 mutant growth inhibition, active compounds read high
Procedure, shortened: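 Yeast mgt1 strain (DNA repair/cell-cycle alteration panel) exposed to compounds; growth inhibition measured relative to vehicle-treated controls.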

[16] = NCI Yeast Anticancer Drug Screen. Data for the rad50 strain (AID 155);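 also: 0% = growth of vehicle-only cultures of the same strain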; settings: S. cerevisiae rad50 strain growth inhibition, active compounds read high
Procedure, shortened: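 Growth of the mutant yeast was measured after compound exposure and referenced to vehicle-treated cultures.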

[17] = at 5.0 µM (retest, dose inferred, filed as 0.5)
[18] = at 50.0 µM (retest, dose inferred, filed as 5.0)

Measured: growth inhibition

O=[N+]([O-])c1cc[n+]([O-])c(Cl)c1
active: [1]; at 33.0 µM 100% | [1]; [18] 99% | [1]; at 50.0 µM 99.7% | [1]; at 100.0 µM 99% | [2]; at 33.0 µM 97% | [2]; at 100.0 µM 100% | [3]; [18] 99% | [3]; at 50.0 µM 99.8% | [4]; at 33.0 µM 79% | [4]; at 100.0 µM 99% | [5]; [18] 98% | [5]; at 50.0 µM 99% | [6]; at 33.0 µM 98% | [6]; [18] 99% | [6]; at 50.0 µM 99.5% | [6]; at 100.0 µM 99% | [7]; at 33.0 µM 99% | [7]; at 100.0 µM 99% | [8]; at 33.0 µM 98% | [8]; at 100.0 µM 99% | [9]; at 33.0 µM 100% | [9]; at 100.0 µM 100% | [10]; [18] 99% | [10]; at 50.0 µM 99.5% | [11]; at 33.0 µM 98% | [11]; at 100.0 µM 99%
inactive: [1]; [17] -3% | [1]; at 11.0 µM 26% | [2]; at 1.2 µM 1% | [2]; at 3.7 µM 5% | [2]; at 11.0 µM 19% | [3]; [17] 1% | [4]; at 1.2 µM -6% | [4]; at 3.7 µM -4% | [4]; at 11.0 µM 12% | [5]; [17] 10% | [6]; at 1.2 µM -16% | [6]; at 3.7 µM -16% | [6]; [17] 5% | [6]; at 11.0 µM -8% | [7]; at 1.2 µM -55% | [7]; at 3.7 µM -50% | [7]; at 11.0 µM -42% | [8]; at 1.2 µM -11% | [8]; at 3.7 µM 16% | [8]; at 11.0 µM 30% | [9]; at 1.2 µM 8% | [9]; at 3.7 µM 10% | [9]; at 11.0 µM 34% | [10]; [17] 1% | [11]; at 1.2 µM -25% | [11]; at 3.7 µM -21% | [11]; at 11.0 µM -5%

CC(C)OC(=O)NNc1cccc(Cl)c1
active: [12]; at 33.0 µM 96% | [12]; at 100.0 µM 97% | [13]; at 33.0 µM 95% | [13]; at 100.0 µM 96% | [14]; at 11.0 µM 93% | [14]; at 33.0 µM 98% | [14]; at 100.0 µM 98% | [15]; at 11.0 µM 87% | [15]; at 33.0 µM 98% | [15]; at 100.0 µM 99% | [16]; at 11.0 µM 98% | [16]; at 33.0 µM 98% | [16]; [18] 95% | [16]; at 50.0 µM 96.1% | [16]; at 100.0 µM 97% | [1]; at 33.0 µM 96% | [1]; [18] 96% | [1]; at 50.0 µM 99.2% | [1]; at 100.0 µM 98% | [2]; at 11.0 µM 76% | [2]; at 33.0 µM 98% | [2]; at 100.0 µM 98% | [3]; [18] 98% | [3]; at 50.0 µM 96.8% | [4]; at 100.0 µM 84% | [5]; [18] 99% | [5]; at 50.0 µM 97.8% | [6]; [17] 83% | [6]; at 11.0 µM 98% | [6]; at 33.0 µM 98% | [6]; [18] 98% | [6]; at 50.0 µM 99% | [6]; at 100.0 µM 98% | [7]; at 11.0 µM 80% | [7]; at 33.0 µM 97% | [7]; at 100.0 µM 98% | [8]; at 33.0 µM 98% | [8]; at 100.0 µM 99% | [10]; [18] 96% | [10]; at 50.0 µM 98%
inactive: [12]; at 1.2 µM 1% | [12]; at 3.7 µM 10% | [12]; at 11.0 µM 57% | [13]; at 1.2 µM 1% | [13]; at 3.7 µM 8% | [13]; at 11.0 µM 35% | [14]; at 1.2 µM 6% | [14]; at 3.7 µM 33% | [15]; at 1.2 µM 0% | [15]; at 3.7 µM 7% | [16]; at 1.2 µM 4% | [16]; at 3.7 µM 26% | [16]; [17] 13% | [1]; at 1.2 µM 0% | [1]; at 3.7 µM 11% | [1]; [17] 21% | [1]; at 11.0 µM 55% | [2]; at 1.2 µM 4% | [2]; at 3.7 µM 12% | [3]; [17] 27% | [4]; at 1.2 µM -7% | [4]; at 3.7 µM -6% | [4]; at 11.0 µM 17% | [4]; at 33.0 µM 53% | [5]; [17] 51% | [6]; at 1.2 µM 3% | [6]; at 3.7 µM 44% | [7]; at 1.2 µM 1% | [7]; at 3.7 µM 13% | [8]; at 1.2 µM -1% | [8]; at 3.7 µM 4% | [8]; at 11.0 µM 55% | [10]; [17] 69%

CC1=CC(=C(c2ccc(N)c(C)c2)c2ccc(N)c(C)c2)C=CC1=N
inactive: [12]; at 1.2 µM 24% | [12]; at 3.7 µM 41% | [12]; at 11.0 µM 47% | [12]; at 33.0 µM 64% | [13]; at 1.2 µM 8% | [13]; at 3.7 µM 9% | [13]; at 11.0 µM 7% | [13]; at 33.0 µM 6% | [14]; at 1.2 µM 8% | [14]; at 3.7 µM 17% | [14]; at 11.0 µM 23% | [14]; at 33.0 µM 30% | [15]; at 1.2 µM -2% | [15]; at 3.7 µM 7% | [15]; at 11.0 µM 12% | [15]; at 33.0 µM 39% | [16]; at 1.2 µM 21% | [16]; at 3.7 µM 10% | [16]; [17] 20% | [16]; at 11.0 µM 18% | [16]; at 33.0 µM 22% | [1]; at 1.2 µM 1% | [1]; at 3.7 µM 5% | [1]; [17] 18% | [1]; at 11.0 µM 3% | [1]; at 33.0 µM 37% | [2]; at 1.2 µM 0% | [2]; at 3.7 µM 2% | [2]; at 11.0 µM -2% | [2]; at 33.0 µM 19% | [3]; [17] 30% | [4]; at 1.2 µM 19% | [4]; at 3.7 µM 36% | [4]; at 11.0 µM 41% | [4]; at 33.0 µM 50% | [5]; [17] 9% | [6]; at 1.2 µM 12% | [6]; at 3.7 µM 26% | [6]; [17] 18% | [6]; at 11.0 µM 29% | [6]; at 33.0 µM 54% | [7]; at 1.2 µM -33% | [7]; at 3.7 µM -20% | [7]; at 11.0 µM -31% | [8]; at 1.2 µM 7% | [8]; at 3.7 µM 10% | [8]; at 11.0 µM 14% | [8]; at 33.0 µM 55% | [10]; [17] 51% | [11]; at 1.2 µM 2% | [11]; at 3.7 µM 20% | [11]; at 11.0 µM 20% | [11]; at 33.0 µM 35%
active: [12]; at 100.0 µM 97% | [13]; at 100.0 µM 90% | [14]; at 100.0 µM 83% | [15]; at 100.0 µM 97% | [16]; [18] 87% | [16]; at 50.0 µM 85.2% | [16]; at 100.0 µM 96% | [1]; [18] 97% | [1]; at 50.0 µM 89.6% | [1]; at 100.0 µM 96% | [2]; at 100.0 µM 97% | [3]; [18] 79% | [3]; at 50.0 µM 83.7% | [4]; at 100.0 µM 97% | [5]; [18] 75% | [5]; at 50.0 µM 74.5% | [6]; [18] 97% | [6]; at 50.0 µM 89.8% | [6]; at 100.0 µM 96% | [7]; at 33.0 µM 75% | [7]; at 100.0 µM 97% | [8]; at 100.0 µM 96% | [10]; [18] 94% | [10]; at 50.0 µM 84.8% | [11]; at 100.0 µM 96%
